About 6,900 (3.6%) of roughly 190,000 compounds were called active. Only a selection was taken, and actives are over-represented in it overall. A number with no mark means an inactive call. Cut-off read from the data, not from the text of the source: active = inhibition above about 50%; inactive = the rest.

For the assay, the target named is Huntingtin (Homo sapiens) (UniProt P42858). As to the kind of experiment: mutant huntingtin-calmodulin interaction inhibitors – biochemical, AlphaScreen, primary screen (AID 1671202).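 Note: 0% = both proteins with DMSO and 100% = one protein alone.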 To be noted: AlphaScreen His-mHTT/GST-CaM binding, luminescence; at 15 µM, stronger effect = higher value.
Sequence of Huntingtin (Homo sapiens) (P42858 whole entry, looked up, stated change not applied): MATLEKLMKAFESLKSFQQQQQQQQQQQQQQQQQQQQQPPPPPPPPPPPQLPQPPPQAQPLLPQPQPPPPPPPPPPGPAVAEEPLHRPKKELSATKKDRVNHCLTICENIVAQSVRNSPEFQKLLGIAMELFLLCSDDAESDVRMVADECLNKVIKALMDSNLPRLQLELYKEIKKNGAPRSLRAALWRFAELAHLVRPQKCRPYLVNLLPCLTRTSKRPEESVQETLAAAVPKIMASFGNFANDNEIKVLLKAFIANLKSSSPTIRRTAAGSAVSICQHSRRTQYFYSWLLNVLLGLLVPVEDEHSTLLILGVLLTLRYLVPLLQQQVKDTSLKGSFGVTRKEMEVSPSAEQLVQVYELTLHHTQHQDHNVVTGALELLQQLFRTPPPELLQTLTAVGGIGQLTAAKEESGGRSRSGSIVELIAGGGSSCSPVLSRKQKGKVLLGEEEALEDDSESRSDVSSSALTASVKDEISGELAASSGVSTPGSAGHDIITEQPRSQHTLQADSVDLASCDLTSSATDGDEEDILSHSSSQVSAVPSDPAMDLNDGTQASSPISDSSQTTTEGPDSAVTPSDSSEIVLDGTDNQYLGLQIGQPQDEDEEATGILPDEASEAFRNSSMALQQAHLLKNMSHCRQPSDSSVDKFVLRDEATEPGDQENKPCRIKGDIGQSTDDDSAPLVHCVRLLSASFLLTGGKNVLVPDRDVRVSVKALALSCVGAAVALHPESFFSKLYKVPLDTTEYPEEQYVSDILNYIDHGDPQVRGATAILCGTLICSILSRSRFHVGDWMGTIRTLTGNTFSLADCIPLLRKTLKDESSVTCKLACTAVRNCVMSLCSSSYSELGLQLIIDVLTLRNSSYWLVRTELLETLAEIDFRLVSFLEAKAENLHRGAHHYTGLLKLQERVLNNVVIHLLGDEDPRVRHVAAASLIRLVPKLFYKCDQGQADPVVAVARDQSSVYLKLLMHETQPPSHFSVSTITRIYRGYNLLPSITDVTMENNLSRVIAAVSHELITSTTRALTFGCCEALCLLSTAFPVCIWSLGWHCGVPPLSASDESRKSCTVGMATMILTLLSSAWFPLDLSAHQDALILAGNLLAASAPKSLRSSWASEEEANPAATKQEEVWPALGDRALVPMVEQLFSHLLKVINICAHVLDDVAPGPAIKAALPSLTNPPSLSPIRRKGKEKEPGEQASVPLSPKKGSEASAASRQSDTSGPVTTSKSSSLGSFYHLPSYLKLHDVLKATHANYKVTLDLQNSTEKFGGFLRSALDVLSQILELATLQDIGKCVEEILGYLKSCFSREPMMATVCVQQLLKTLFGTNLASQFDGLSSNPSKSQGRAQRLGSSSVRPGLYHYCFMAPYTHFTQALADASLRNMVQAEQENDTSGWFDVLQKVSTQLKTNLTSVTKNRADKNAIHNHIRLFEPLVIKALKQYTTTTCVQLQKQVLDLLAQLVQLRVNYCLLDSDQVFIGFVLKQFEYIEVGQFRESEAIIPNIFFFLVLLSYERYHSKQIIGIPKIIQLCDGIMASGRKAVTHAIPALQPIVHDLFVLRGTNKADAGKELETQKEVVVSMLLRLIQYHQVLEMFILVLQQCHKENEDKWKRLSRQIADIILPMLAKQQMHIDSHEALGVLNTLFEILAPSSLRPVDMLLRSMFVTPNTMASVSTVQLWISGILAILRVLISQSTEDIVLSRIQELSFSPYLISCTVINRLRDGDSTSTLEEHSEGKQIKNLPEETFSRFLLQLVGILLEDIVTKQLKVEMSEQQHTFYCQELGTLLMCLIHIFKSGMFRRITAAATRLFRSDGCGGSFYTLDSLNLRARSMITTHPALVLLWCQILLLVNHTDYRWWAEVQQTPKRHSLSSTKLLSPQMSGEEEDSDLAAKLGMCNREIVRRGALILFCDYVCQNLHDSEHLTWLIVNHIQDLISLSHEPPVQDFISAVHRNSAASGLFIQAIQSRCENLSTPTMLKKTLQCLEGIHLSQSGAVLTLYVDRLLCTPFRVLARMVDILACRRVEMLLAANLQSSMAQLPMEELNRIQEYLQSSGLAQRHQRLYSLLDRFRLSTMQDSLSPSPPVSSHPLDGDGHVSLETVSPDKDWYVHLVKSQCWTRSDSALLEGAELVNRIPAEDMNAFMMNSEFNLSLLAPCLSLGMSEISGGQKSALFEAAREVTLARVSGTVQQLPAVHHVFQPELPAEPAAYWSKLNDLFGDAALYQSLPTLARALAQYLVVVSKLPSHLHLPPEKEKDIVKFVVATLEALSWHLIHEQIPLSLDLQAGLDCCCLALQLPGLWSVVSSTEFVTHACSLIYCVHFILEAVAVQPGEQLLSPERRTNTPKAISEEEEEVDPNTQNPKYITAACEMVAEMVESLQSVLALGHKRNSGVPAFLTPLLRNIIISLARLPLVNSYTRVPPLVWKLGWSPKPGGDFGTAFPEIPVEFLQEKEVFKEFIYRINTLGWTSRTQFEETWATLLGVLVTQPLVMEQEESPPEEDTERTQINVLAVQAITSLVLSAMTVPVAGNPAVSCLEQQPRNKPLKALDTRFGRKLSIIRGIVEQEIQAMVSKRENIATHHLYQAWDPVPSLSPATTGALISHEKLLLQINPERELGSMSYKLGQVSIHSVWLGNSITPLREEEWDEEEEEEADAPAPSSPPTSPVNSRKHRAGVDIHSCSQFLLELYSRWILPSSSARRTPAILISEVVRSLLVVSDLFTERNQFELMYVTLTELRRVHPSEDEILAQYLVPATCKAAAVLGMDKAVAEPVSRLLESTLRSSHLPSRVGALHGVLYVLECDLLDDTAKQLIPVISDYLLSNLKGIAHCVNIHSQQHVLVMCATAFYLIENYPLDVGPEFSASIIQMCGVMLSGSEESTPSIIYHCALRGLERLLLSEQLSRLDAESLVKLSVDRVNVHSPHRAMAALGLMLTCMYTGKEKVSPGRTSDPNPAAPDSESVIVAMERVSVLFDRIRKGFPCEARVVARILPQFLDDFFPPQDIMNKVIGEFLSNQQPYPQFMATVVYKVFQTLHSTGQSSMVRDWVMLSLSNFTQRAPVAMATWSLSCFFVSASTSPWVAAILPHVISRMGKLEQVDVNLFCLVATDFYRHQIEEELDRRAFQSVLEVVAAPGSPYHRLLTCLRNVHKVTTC
As for `Cc1cccc(-n2nc3c(c2NC(=O)c2c(F)cccc2F)CSC3)c1C`, the inhibition was 5%.

For `COc1cc(CN2CCN(C/C=C/c3ccccc3)CC2)cc(Br)c1O`, the inhibition is 55.5% (active).

Consider `Cc1ccc2[nH]cc(CCN3CC(C(=O)Nc4ccc(Br)cc4)CC3=O)c2c1` (stereo not drawn), for which the inhibition is 53.5% (active).

Take `COCCN=C1Nc2ccccc2NC12CCCN(C(=O)c1cccc(Cl)c1)C2` (stereo not drawn): the inhibition is 65.7% (active).

With `Cc1cccc(-c2cc(C3CCN(C(=O)Cc4ccsc4)CC3)[nH]n2)c1`, the inhibition was 59.9% (active).

For the compound `O=C(O)/C(=C\c1cccc([N+](=O)[O-])c1)NC(=O)c1ccco1`, the inhibition was -2.8%.

Take `O=C1OC(c2ccc(Cl)cc2Cl)=N/C1=C\c1ccc(F)cc1`: the inhibition is 2%.

Turning to `CNC(=O)c1ccc2c(c1SC)C(=O)c1ccccc1C2=O`, the inhibition was -3%.

Regarding `CSC1=N/C(=C\c2ccc3c(c2)OCO3)C(=O)S1`, the inhibition was -2%.

Take `CCC(=O)Nc1cccc(NC(=O)c2ccc(C(C)C)cc2)c1`: the inhibition was 0.3%.

On to `CSc1cccc(NC(=O)NCCNc2cc(-n3ccnc3C)nc(C)n2)c1`, for which the inhibition was 99.9% (active).

On to `CCOCCCNC(=O)N1CCC2(CC1)Nc1cc(F)ccc1-n1cccc12`, for which the inhibition was 64.6% (active).

Consider `COc1cccc(C(=O)N2CCc3c(c(C(=O)NCc4cccc(C)c4)nn3C)C2)c1`, for which the inhibition is 66.6% (active).

For `CCCCC(=O)Nc1c2c(nn1-c1ccc([N+](=O)[O-])cc1)CS(=O)(=O)C2`, the inhibition was -1%.

In the case of `Cc1cc(C)n(CC(=O)N2CCCC3(C2)Nc2cccnc2NC3=NC2CCCC2)n1` (stereo not drawn), the inhibition is -1.34%.

Turning to `CCn1c(C2CCN(C(=O)Nc3ccc(Br)c(C)c3)C2)nc2cccnc21` (stereo not drawn), the inhibition was 25.2%.

`C=CCN(C(C)=O)c1nc(C)c(Cl)c(OC)n1`: the inhibition is -2%.

For `Cn1cc(C2=CCN(S(=O)(=O)c3cccc(Cl)c3)CC2)c2cccnc21`, the inhibition was 0.52%.

As to `CC1=C(C(=O)Nc2ccc(C)cc2)C(c2cccc([N+](=O)[O-])c2)n2ncnc2N1` (stereo not drawn), the inhibition is 7%.

`Nc1c(C(=O)Nc2ccccc2I)sc2nc(-c3cccs3)ccc12`: the inhibition is -8%.

Take `CCOCCCNC(=O)C1(C)CCC(=O)N1c1ccc(F)cc1C` (stereo not drawn): the inhibition is -2.61%.

With `O=C(NCCc1ccc(Cl)cc1)c1cnn2c3c(cnc12)CCCC3`, the inhibition is -0.73%.

Regarding `CCc1cccc(NC(=O)N2CCc3c(nc4cc(-c5ccc(OC)cc5)[nH]n4c3=O)C2)c1`, the inhibition is 26.8%.

Consider `CCOc1cc(/C=C2\C(=O)ON=C2C)cc(Br)c1OCc1ccccc1F`, for which the inhibition is 51% (active).

Turning to `CCn1cc(-c2ccccc2)cc1C(=O)NCc1ccccn1`, the inhibition is 47.4%.

In the case of `COc1ccc(CN2CCc3nc(Nc4ccc5c(c4)OCCO5)ncc3C2)cc1`, the inhibition is 55.6% (active).

Consider `O=C(CN1N=C(c2ccccc2)CCC1=O)NCCc1ccc(Cl)cc1`, for which the inhibition is 29%.

Take `O=C1c2ccccc2C(=O)N1CN(C(=O)c1ccc([N+](=O)[O-])cc1)c1ccc(F)cc1`: the inhibition was 1%.

As for `Cc1nnc2ccc(NC(=O)NCc3ccc(F)cc3)cn12`, the inhibition is -6.1%.

With `COc1ccccc1OCCNC(=O)CSc1ccc(C(F)(F)F)cc1[N+](=O)[O-]`, the inhibition is 2%.

In the case of `Cc1[nH]nc(-c2ccc(S(=O)(=O)N3CCC(N4CCCCC4)CC3)s2)c1C`, the inhibition was 7.48%.

Turning to `O=C(NCCN1CCOCC1)Nc1ccccc1F`, the inhibition is -6.5%.

Take `CCOc1cc(/C=C2\C(=O)NN(c3ccccc3)C2=O)cc(Cl)c1OCC`: the inhibition is 61% (active).

Take `NNc1ncnc2sc3c(c12)CCCC3`: the inhibition is 100% (active).

For `O=C1CSC(c2ccc(F)cc2)N1c1ccc(Br)cc1` (stereo not drawn), the inhibition is -18%.

Turning to `COc1ccc(C(CC(=O)N2CCN(c3ccccc3)CC2)c2c(O)cc(OC)cc2OC)cc1` (stereo not drawn), the inhibition is 34.4%.

In the case of `O=C(Nc1ccc([N+](=O)[O-])cc1Br)c1cncc(Br)c1`, the inhibition was -1%.

As for `Cc1[nH]nc(-c2ccsc2)c1NC(=O)Cc1ccccc1`, the inhibition is -4%.

Regarding `Cc1ccc(-c2nc3s/c(=C\c4ccccc4)c(=O)n3n2)cc1`, the inhibition was 7%.

`COc1cc(CN2CCCN(C)CC2)c([N+](=O)[O-])cc1OC`: the inhibition is -0.1%.

`Cc1ccc(C2CC(c3cccc(F)c3)=NN2C(=O)CN2CCOCC2)cc1` (stereo not drawn): the inhibition was 67.8% (active).

Consider `O=C(CCn1c(=O)c2sccc2n(Cc2cccc(Cl)c2)c1=O)NCc1ccccc1`, for which the inhibition was -2%.

Consider `COc1ccc(C2=NN3C(C2)c2cc(OC)ccc2OC3(C)C)cc1` (stereo not drawn), for which the inhibition is 64% (active).

`O=C(C1CCN(S(=O)(=O)c2ccc3[nH]c4c(c3c2)CCCCC4)CC1)N1CCCC1`: the inhibition was 56.3% (active).

On to `Cc1cc(C)cc(C(=O)N2CCC(COc3ccccc3C(=O)NC3CC3)CC2)c1`, for which the inhibition is 9.35%.

As to `Cc1ccc(NC2CC(=O)N(c3cccc(Cl)c3)C2=O)cc1` (stereo not drawn), the inhibition was -2%.

For the compound `Cc1cc(C(=O)N2CC(C(=O)Nc3cccc(NS(C)(=O)=O)c3)C2)no1`, the inhibition was -19.8%.

In the case of `O=C(Nc1cccc(NC(=O)c2ccccc2[N+](=O)[O-])c1)c1ccccc1Cl`, the inhibition was 5%.

As for `CCOc1ccc(-n2c(SCC(=O)NC3CCCCC3)nc3n[nH]c(C)c3c2=N)cc1`, the inhibition is 10%.

Turning to `O=C(NCc1cccc(F)c1)c1cc2n(n1)CCCN(Cc1ccc(Cl)cc1)C2=O`, the inhibition was 16.8%.

As to `CS(=O)(=O)N1CCc2cc(NC(=O)Nc3cccc(C(F)(F)F)c3)ccc21`, the inhibition is 16.1%.

On to `COc1ccc(CN(CC(=O)NCCc2ccccc2)S(=O)(=O)c2cccnc2)cc1`, for which the inhibition was -5.6%.

As to `CCNc1nccc(N2CCC(CC(=O)NCc3cccc(Cl)c3)CC2)n1`, the inhibition is 7.56%.

Consider `CCCOc1ccc(C2C3=C(CC(C)(C)CC3=O)Nc3ccc4ncccc4c32)cc1` (stereo not drawn), for which the inhibition was 49%.

Regarding `COc1ccc(-c2ncc3c(n2)CCN(C(=O)c2cccc(OC)c2)C3)cc1`, the inhibition is 11.1%.

Take `CCC(=O)Oc1ccc2c(C)c(-c3ccccc3)c(=O)oc2c1`: the inhibition is -4.1%.

For `COc1ccc(C(=O)Nc2ccccc2F)cc1OC`, the inhibition was -1.2%.

In the case of `O=C(Nc1nnc(Cc2cccs2)o1)c1ccc(Cl)cc1Cl`, the inhibition was 6%.

Take `COc1ccc(CCNC(=S)NC2Cc3ccccc3C2)cc1OC`: the inhibition was 6.9%.

In the case of `CCCc1[nH]nc2c1C1(CCOCC1)C(C#N)=C(N)O2`, the inhibition is -0.61%.

In the case of `C=CCn1c(-c2ccc(Cl)cc2)csc1=Nc1c(C)n(C)n(-c2ccccc2)c1=O`, the inhibition is 66% (active).

`O=C(c1cccc(OCC2CCCN(C(=O)c3ccccc3F)C2)c1)N1CCCCC1` (stereo not drawn): the inhibition is -4.06%.

With `Cc1ccsc1C1C(C#N)=C(N)N(c2ccc(Br)cc2)C2=C1C(=O)CCC2` (stereo not drawn), the inhibition is 22%.

For `COc1ccc(-c2ccc(CN3C(CC(C)C)C(=O)N(Cc4cn(CC5CCCCC5)nn4)CCS3(=O)=O)cc2)cc1` (stereo not drawn), the inhibition is 3.9%.

As to `O=C(c1ccc(F)c(F)c1)N1CCc2[nH]cnc2C1c1ccccc1` (stereo not drawn), the inhibition is 17.4%.

With `Cc1ccc2[nH]cc(CCN3CC(C(=O)Nc4cccc(C)c4C)CC3=O)c2c1` (stereo not drawn), the inhibition is 30.5%.

Regarding `O=C(CSc1nnnn1-c1cccc2ccccc12)Nc1ccccc1Cl`, the inhibition is -8.1%.

For `COc1ncccc1CNC(=O)c1cccs1`, the inhibition was -2.2%.

Usually inhibition stands for the drop in the measured response relative to a control, in per cent.

(Values after PubChem BioAssay AID1671202 (University of Kansas High Throughput Screening Laboratory, 2021).)
